The values below come from the OligoGym collection.
Note: reference of the scale not given here.

One test addresses AP1S1. Nature of the test: pooled miR-30 sensor sort-seq; sequence = guide strand. The settings on record: shRNA.
As for TAAGAGCTCCACGTATCGGTGG, the sensor-assay potency score (higher = more potent) was found to be 0.135.

Turning to TAGACAACTTTGAGGTCCCTCC, the sensor-assay potency score (higher = more potent) was -0.899.

TTCTTCCGTTCCTTGTCCGAAG showed a sensor-assay potency score (higher = more potent) of -0.991.

In the case of ATCTCTTATAGACAACTTTGAG, the sensor-assay potency score (higher = more potent) is -0.956.

As for ATATCTCTTATAGACAACTTTG, the sensor-assay potency score (higher = more potent) is -1.12.

The next test deals with AP2B1. Described as above. The note with it: shRNA.
With TAGAAGATCACCTTGAGAGGGG, the sensor-assay potency score (higher = more potent) worked out at 0.529.

In turn, TCGAACAAAGTCAACATCCACC returned a sensor-assay potency score (higher = more potent) of -0.757.

On to TCATCCTTCAAGCACTTGCGGA, for which the sensor-assay potency score (higher = more potent) was -1.05.

For TTTCATTGTTGAGTTCAGCTTT, the sensor-assay potency score (higher = more potent) is 0.578.

Sequence TTTCTAGTAACTCATCTGCATT showed a sensor-assay potency score (higher = more potent) of -1.34.

With TTCTGTAATTTTGTCTACCCGG, the sensor-assay potency score (higher = more potent) was -1.02.

In the case of TTAGTTCAAATATTTCTCCTTT, the sensor-assay potency score (higher = more potent) was determined as 0.546.

On to TTGTTTTTCACAGCCACCTGGA, for which the sensor-assay potency score (higher = more potent) was -0.558.

Sequence TTTAGTTCAAATATTTCTCCTT showed a sensor-assay potency score (higher = more potent) of 0.5.

TAAATGACATTCCTTAATCTGA came in with a sensor-assay potency score (higher = more potent) of -0.695.

Sequence TTCAGATCAAGTAAGTTGCTGT had a sensor-assay potency score (higher = more potent) of 1.15.

TAGTTCCAGATTGTCAGTCTGC showed a sensor-assay potency score (higher = more potent) of -0.496.

Sequence TTGTTGTTTTGCAACTTGCTGG registered a sensor-assay potency score (higher = more potent) of -0.34.

TAATCTGAAACTGAAGTTCATT showed a sensor-assay potency score (higher = more potent) of -0.631.

AATAGTATAAACATTGTTGTTT came in with a sensor-assay potency score (higher = more potent) of -0.183.

TAACAATTCTAGAAACTTCATT came in with a sensor-assay potency score (higher = more potent) of -0.559.

The sequence TATTGTAGTAGTCAGAATCCTT gave a sensor-assay potency score (higher = more potent) of 0.0218.

For the sequence TTCATTAGGACTTTTACCGCTG, the sensor-assay potency score (higher = more potent) came to 0.615.

TTGTTTTGCAACTTGCTGGAAA: the sensor-assay potency score (higher = more potent) is -0.458.

TTCATCGTGAAAACCCTCCAGG: the sensor-assay potency score (higher = more potent) is -0.0807.

As for AAAGAGAGAACTAACATCCTTC, the sensor-assay potency score (higher = more potent) came out at 0.773.

As to TAGCATATTCTTTCAGTTCTGC, the sensor-assay potency score (higher = more potent) was 0.583.

Sequence TAGAGAATCCAGAAATCCCTGA displayed a sensor-assay potency score (higher = more potent) of 0.164.

TTTCAGTTCTGCCAGAACCTGA showed a sensor-assay potency score (higher = more potent) of -0.77.

For a further test, the target named is AP3B1. Described as above. The settings on record: shRNA.
TTCTTTATAACAACCACACTTT yielded a sensor-assay potency score (higher = more potent) of 0.0495.

Regarding TTTGAATTGACATAGTTGCTAT, the sensor-assay potency score (higher = more potent) was -0.399.

The sequence TTTCTTTGAATTGACATAGTTG came in with a sensor-assay potency score (higher = more potent) of -0.577.

Sequence TTCTTCAGCATATCGAACCAGG returned a sensor-assay potency score (higher = more potent) of -0.815.

On to TTATGAATCAGATCTATTCTGT, for which the sensor-assay potency score (higher = more potent) stood at 0.754.

Sequence TTGCTTTAGATCTTCATTCTTC returned a sensor-assay potency score (higher = more potent) of 0.267.

Regarding TAGAAGTGAAACATCTTTGGTA, the sensor-assay potency score (higher = more potent) came out at 0.763.

The sequence TAAACATATACCAACTTCTTGA returned a sensor-assay potency score (higher = more potent) of -0.605.

In the case of TAAACCTTCAAGATCAGCCATC, the sensor-assay potency score (higher = more potent) was -0.757.

For TACATTCGGAACAATAAGCTGC, the sensor-assay potency score (higher = more potent) was 0.383.

The sequence TACTTCTACATTTCGAACTGAT had a sensor-assay potency score (higher = more potent) of 0.236.
